{"source": "PubChem BioAssay (EPA / NIEHS)", "note": "Values joined by “and” are separate entries in the source; they are usually repeats but may differ in a detail not shown here. Equal entries are not always repeated. Inconclusive results are not listed. Active and inactive are the calls of the source. How the source made its calls, unless noted: active means hit-call score of the fitted dose curve at least 0.9, where 1 is the maximum; inconclusive means response in the unintended direction; inactive means score below 0.9."}
{"test_system": "not listed separately", "assay": "TAMU_PeakParms_SingleDonor1434_Asystole: Texas A&M University (TAMU) 1.5-hr Human Induced Pluripotent Stem Cell (iPSC)-derived Cardiomyocytes Calcium (Ca+2) Flux Assay for Cardiotoxicity: Asystole (quiescence of beating) (AID 2284328)", "settings": "not given", "method_in_brief": "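Donor 1434 iPSC-cardiomyocytes exposed 90 min at 37C, 5% CO2, to 0.2, 1, 10 and 100 uM in 0.5% DMSO. Ca2+ dye fluorescence gave average peak frequency; POD is EC95, a 95% beat-rate drop versus controls.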"}
{"smiles": "OC[C@H]1O[C@@](CO)(O[C@H]2O[C@H](CO)[C@@H](O)[C@H](O)[C@H]2O)[C@@H](O)[C@@H]1O", "outcome": "inactive"}
{"smiles": "COc1cc2c(c(OC)c1OC)-c1ccc(OC)c(=O)cc1[C@@H](NC(C)=O)CC2", "outcome": "inactive"}
{"smiles": "CCN(CC)C(=S)SSC(=S)N(CC)CC", "outcome": "inactive"}
{"smiles": "c1ccc2cc3ccccc3cc2c1", "outcome": "inactive"}
{"smiles": "CCCC(CCC)C(=O)O", "outcome": "inactive"}
{"test_system": "Brachyury (BRA) Protein Expression, Deisenroth Lab, TBXT (gene 6862)", "assay": "CCTE_Deisenroth_DEVTOX-GLR_legacy_Bra: (Legacy) CCTE's DevTox GLR-Endo Assay Evaluation of Brachyury (BRA) Protein Expression, Deisenroth Lab (AID 2284329; active means hit-call score of the fitted dose curve at least 0.9, where 1 is the maximum; inactive means score below 0.9)", "settings": "not given", "protocol": "CCTE_Deisenroth_DEVTOX-GLR_legacy assay is a cell-based, multiplex-readout assay that uses RUES2-GLR, a human pluripotent cell line, with measurements taken at 48 hours after chemical dosing in a 384-well microplateCCTE_Deisenroth_DEVTOX-GLR_legacy_Bra is one of 4 assay components calculated from the CCTE_Deisenroth_DEVTOX-GLR_legacy assay that measures an increase in the percentage of cells in an […] state. It is designed to make measurements of inducible reporter a form of fluorescent protein induction as detected with optical fluorescence microscopy. Percentage Bra+ cells are determined by calculating the number of Bra+ cells divided by cell count. A cell is Bra+ if the cell Bra mean intensity is 5x BMAD above the pluripotent control median cell Bra mean. The assay endpoint was analyzed with bidirectional fitting with the 0.2% DMSO control median percent Bra in the DEVTOX-GLR assay subtracted.Data from the assay component CCTE_Deisenroth_DEVTOX-GLR_legacy_Bra was analyzed into 1 assay endpoint. This assay endpoint, CCTE_Deisenroth_DEVTOX-GLR_legacy_Bra, was analyzed in the positive analysis fitting direction relative to DMSO as the negative control and baseline activity. Using a type of inducible reporter, gain-of-signal activity can be used to understand changes in gene expression. Furthermore, this assay endpoint can be referred to as a secondary readout, because this assay has produced multiple assay endpoints where this one serves as a measure of mesoderm differentiation. To generalize the intended target to other relatable targets, this assay endpoint is annotated to the transcription factor intended target family, where the subfamily is T-box protein.\nAll assay protocols are aligned to the DevTox GLR-Endo assay workflow. […] Cell identification and mean biomarker fluorescence intensities are calculated with image analysis software to determine the total cell counts for viability assessment and the biomarker expression frequency for each lineage-dependent assay. […]"}
{"smiles": "NNC(=O)c1ccncc1", "outcome": "inactive"}
{"smiles": "Nc1ccn([C@@H]2O[C@H](CO)[C@@H](O)[C@@H]2O)c(=O)n1", "AC50": "0.152 µM (active)"}
{"smiles": "CCCC(CCC)C(=O)O", "outcome": "inactive"}
{"test_system": "not listed separately", "assay": "CCTE_Deisenroth_DEVTOX-GLR_legacy_CellCount: (Legacy) Viability Assessment in CCTE's DevTox GLR-Endo Assay, Deisenroth Lab (AID 2284331; active means hit-call score of the fitted dose curve at least 0.9, where 1 is the maximum; inactive means score below 0.9)", "settings": "actives raise or lower the signal", "method_in_brief": "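Human pluripotent RUES2-GLR cells differentiated 48 h with two 24-h-interval exposures, 10-point 1 nM–200 uM series, 0.2% DMSO. Fixed nuclei counted by high-content imaging (5 fields/well); bidirectional fit vs DMSO, n≥4.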"}
{"smiles": "NC(=O)N1c2ccccc2C=Cc2ccccc21", "AC50": "67 µM (active)"}
{"smiles": "NNC(=O)c1ccncc1", "outcome": "inactive"}
{"smiles": "Nc1ccn([C@@H]2O[C@H](CO)[C@@H](O)[C@@H]2O)c(=O)n1", "AC50": "0.259 µM (active)"}
{"smiles": "CCCC(CCC)C(=O)O", "outcome": "inactive"}
{"test_system": "not listed separately", "assay": "VALA_TUBIPS_Antagonist_CellCount: Viability Assessment in the VALA Sciences human iPS-derived Endothelial Tubule Formation (TUBIPS) Antagonism Assay (AID 2284335)", "settings": "not given"}
{"smiles": "CCN(CC)C(=S)SSC(=S)N(CC)CC", "outcome": "inactive"}
{"smiles": "OCCNCCO", "outcome": "inactive"}
{"smiles": "CCCCCCCCCC", "outcome": "inactive"}
{"smiles": "Cn1cc[nH]c1=S", "outcome": "inactive"}
{"smiles": "CCCC(CCC)C(=O)O", "outcome": "inactive"}
{"test_system": "not listed separately", "assay": "VALA_MIGHUV1_ScratchOnly_WoundArea: VALA Sciences human Umbilical Vein Endothelial Cell Migration (MIGHUV) Assay, Area of Scratch Wound Inhibited Recovery (AID 2284336)", "settings": "not given", "method_in_brief": "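Wound area remaining after 24 h recovery imaged by Hoechst nuclear fluorescence in scratched HUVEC cultures, chemicals added within 30 min of scratching across a 6-point series. Gain of signal fitted against 0.1% DMSO; cytochalasin D positive control.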"}
{"smiles": "CCN(CC)C(=S)SSC(=S)N(CC)CC", "outcome": "inactive"}
{"smiles": "OCCNCCO", "outcome": "inactive"}
{"smiles": "CCCCCCCCCC", "outcome": "inactive"}
{"smiles": "Cn1cc[nH]c1=S", "outcome": "inactive"}
{"test_system": "not listed separately", "assay": "VALA_TUBHUV_Agonist_TubuleLength: VALA Sciences human Umbilical Vein Endothelial Tubule Formation (TUBHUV) Agonism Assay (AID 2284337)", "settings": "not given", "method_in_brief": "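Tubule length quantified by CD31 immunofluorescence imaging after fixation. HUVEC-HDF co-cultures (1:3) pre-grown 3 days with 10 ng/ml VEGF, then dosed 3 days in VEGF medium; 0.1 % DMSO vehicle baseline.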"}
{"smiles": "CCN(CC)C(=S)SSC(=S)N(CC)CC", "outcome": "inactive"}
{"smiles": "OCCNCCO", "outcome": "inactive"}
{"smiles": "Cn1cc[nH]c1=S", "outcome": "inactive"}
{"test_system": "not listed separately", "assay": "VALA_TUBIPS_Agonist_CellCount: Viability Assessment in the VALA Sciences human iPS-derived Endothelial Tubule Formation (TUBIPS) Agonism Assay (AID 2284338)", "settings": "not given", "protocol": "VALA_TUBIPS_Agonist is a cell-based, multiplexed assay that uses human iPS-derived endothelial cells (iPSC). Measurements were taken 72 hours after chemical dosing in a 96-well plate.VALA_TUBIPS_Agonist_CellCount is the one of two assay components measured from the VALA_TUBIPS_Agonist assay. It is designed to make measurements of viability, a form of viability reporter, as detected with fluorescence intensity signals by HCS Fluorescent Imaging technology. Data from the assay component VALA_TUBIPS_Agonist_CellCount was analyzed at the endpoint, VALA_TUBIPS_Agonist_CellCount, in the positive analysis fitting direction relative to DMSO as the negative control and baseline of activity. Using a type of viability reporter, loss-of-signal activity can be used to understand viability. To generalize the intended target to other relatable targets, this assay endpoint is annotated to the cell cycle intended target family, where the subfamily is cell count.\n[…]"}
{"smiles": "CCN(CC)C(=S)SSC(=S)N(CC)CC", "outcome": "inactive"}
{"smiles": "OCCNCCO", "outcome": "inactive"}
{"smiles": "CCCCCCCCCC", "AC50": "7.79 µM (active)"}
{"smiles": "Cn1cc[nH]c1=S", "outcome": "inactive"}
{"test_system": "not listed separately", "assay": "CCTE_Mundy_HCI_iCellGluta_NOG_NeuronCount: CCTE's Neurite Outgrowth Assay in iCellGluta cells for Neuron Count, Mundy Lab (AID 2284340);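 further: cells fixed about 48 h after compound addition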", "settings": "not given", "method_in_brief": "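Neuron count read by automated high-content imaging of Hoechst 33342 and betaIII-tubulin/Alexa Fluor-488 labelling in human iPSC glutamatergic neurons. Activity fitted relative to DMSO.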"}
{"smiles": "FC(F)=C(F)C(F)(F)C(F)(F)C(F)(F)C(F)(F)C(F)(F)C(F)(F)F", "outcome": "inactive"}
{"smiles": "OC(O)(C(F)C(O)(O)C(F)(F)F)C(F)(F)F", "outcome": "inactive"}
{"smiles": "Nc1ccn([C@@H]2O[C@H](CO)[C@@H](O)[C@@H]2O)c(=O)n1", "AC50": "415 nM (active) and 814 nM (active)"}
{"smiles": "Cn1cc[nH]c1=S", "outcome": "inactive"}
{"smiles": "O=C(Cl)C(F)(F)C(F)(F)C(F)(F)C(=O)Cl", "outcome": "inactive"}
{"smiles": "c1ccc2cc3ccccc3cc2c1", "outcome": "inactive"}
{"test_system": "SRY-box transcription factor 17 (SOX17) Protein Expression, Deisenroth Lab, SOX17 (gene 64321)", "assay": "CCTE_Deisenroth_DEVTOX-GLR_legacy_Sox17: (Legacy) CCTE's DevTox GLR-Endo Assay Evaluation of SRY-box transcription factor 17 (SOX17) Protein Expression, Deisenroth Lab (AID 2284341; active means hit-call score of the fitted dose curve at least 0.9, where 1 is the maximum; inactive means score below 0.9)", "settings": "actives raise or lower the signal", "method_in_brief": "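RUES2-GLR human pluripotent cells differentiated toward endoderm for 48 h, dosed twice at 24 h intervals (1 nM–200 uM, 10 points). Imaging gives % SOX17+ cells (intensity >5x BMAD above pluripotent control median); bidirectional fit versus 0.2% DMSO.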"}
{"smiles": "NC(=O)N1c2ccccc2C=Cc2ccccc21", "AC50": "100 µM (active)"}
{"smiles": "NNC(=O)c1ccncc1", "outcome": "inactive"}
{"smiles": "Nc1ccn([C@@H]2O[C@H](CO)[C@@H](O)[C@@H]2O)c(=O)n1", "AC50": "0.554 µM (active)"}
{"smiles": "CCCC(CCC)C(=O)O", "outcome": "inactive"}
